From PubChem BioAssay
An excerpt weighted towards active compounds, which were near 2.4% of everything screened.
Apoferritin bind = binds horse apoferritin like a general anesthetic; actives 0.074% (n = 350,000); P02791; apoferritin/1-aminoanthracene competitive binding, fluorescence; Potency, µM (top dose mostly 77.5 µM), for the others: top-dose activity change, negative = displacement, hits mostly inhibitors; also: % is scaled to controls: 0 for no effect and ±100 for the full control effect; nearly all actives have a fitted effect of over 20% in size
Target sequence (P02791 2-175 limits assumed): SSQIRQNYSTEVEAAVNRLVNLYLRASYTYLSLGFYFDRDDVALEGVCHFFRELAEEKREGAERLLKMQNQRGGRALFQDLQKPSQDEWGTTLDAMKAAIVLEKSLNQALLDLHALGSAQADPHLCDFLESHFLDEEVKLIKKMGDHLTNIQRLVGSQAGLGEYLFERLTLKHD
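Horse-spleen apoferritin (10 uM) was mixed with 50% saturated 1-aminoanthracene in PBS, exposed to compounds for 10 min at room temperature, and read for fluorescence (ex 380 nm, em 535 nm). Competitive displacement was fitted with a four-parameter Hill equation.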
ATXN2 expr inh = ATXN2 expression inhibition | HEK-293 ATXN2-luciferase reporter, luminescence, 24 h | Potency, µM (top dose mostly 57 µM), inactives show top-dose activity change, negative = inhibition, usual class: inhibitors | actives 0.72% (n = 360,000) | AID 1745845; also: % is scaled to controls: 0 for no effect and ±100 for the full control effect; nearly all actives have a fitted effect of over 55% in size
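ATXN2-luciferase reporter cells (luciferase flanked by upstream and downstream ATXN2 gene portions) were treated 24 h at 37 °C with compounds at up to 57 uM. SteadyGlo luminescence gave expression; GF-AFC fluorescence gave viability.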
HepG2 tox-1 = counter-screen for TGF-b inhibitors: cytotoxicity in HepG2 cells; HepG2 CAGA-GFP viability, ATP luminescence, 18 h; Potency, µM (doses to about 46.1 µM), for inactives: top-dose activity change, negative = cytotoxicity, usual class: cytotoxic; actives 0.76% (n = 410,000); AID 588856
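CellTiter-Glo luminescence gave cytotoxicity after 18 hours at 37 degrees C. The cells were HepG2 CAGA-GFP in 1% FBS DMEM, stimulated with 500 pg/mL TGF-beta after compound addition. %Activity was normalised to no-cell wells (complete cell-killing) and DMSO (no toxicity), and curves were fitted and classified.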
TGFb inhibitor = blocks TGF-b signaling; HepG2 CAGA-GFP TGF-b/SMAD3 reporter, GFP fluorescence, 18 h; TGF-beta stimulated, 500 pg/mL final; Potency, µM (doses to about 46.1 µM), inactives show top-dose activity, negative = inhibition, hits mostly inhibitors; actives 1.2% (n = 410,000); AID 588855; also: % is scaled to controls: 0 for no effect and ±100 for the full control effect; nearly all actives have a fitted effect of over 65% in size
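First, reporter cells (HEPG2 CAGA-GFP) rested 2 h at 37 degrees C. Next, compounds were pinned in and TGF-beta added to 500 pg/mL final. After 18 h, GFP was imaged per cell and summed per well.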
S2 tox = viability counter-screen for ATXN expression inhibitors | Potency, µM (doses to about 56.7 µM), actives largely listed as cytotoxic | actives 0.49% (n = 400,000) | S2 cells (HEK-293 line with an ATXN2-luciferase reporter) viability, CellTiter-Fluor protease fluorescence, 24 h; also: nearly all actives have a fitted effect of over 40% in size
TGFb confirm = confirmation of TGF-b signaling inhibitors in HepG2 reporter cells; shares compounds with TGFb inhibitor; HepG2 CAGA-GFP TGF-b reporter, GFP fluorescence, 18 h; cells stimulated with TGF-beta, 500 pg/mL; Potency, µM (doses to about 46.1 µM), for inactives: at the highest dose activity, negative = inhibition, actives largely listed as inhibitors; actives 63% (n = 1,600); AID 720534; also: % is scaled to controls: 0 for no effect and ±100 for the full control effect; nearly all actives have a fitted effect of over 65% in size
HepG2 tox-2 = HepG2 cytotoxicity, TGF-b inhibitor counterscreen. shares compounds with TGFb inhibitor. HepG2 CAGA-GFP viability, ATP luminescence, 18 h; cells stimulated with TGF-beta, 500 pg/mL. Potency, µM (series often up to 46.1 µM), inactives show top-dose activity, negative = cytotoxicity, most hits filed as inhibitors. actives 27% (n = 1,600). AID 720535; also: % is scaled to controls: 0 for no effect and ±100 for the full control effect; nearly all actives have a fitted effect of over 70% in size
CCL64 TGFb inh = TGF-b inhibition, CCL64 orthogonal assay | actives 41% (n = 1,600) | Potency, µM (highest dose often 46.1 µM), for the others: at the top dose activity, negative = inhibition, most hits filed as inhibitors | AID 720536 | shares compounds with TGFb inhibitor | CCL64 CAGA-GFP reporter, TGF-b stimulated, GFP fluorescence, 18 h; also: nearly all actives have a fitted effect of over 65% in size
COP TGFb inh = TGF-b inhibition validated with COP promoter; shares compounds with TGFb inhibitor; HepG2 COP-GFP TGF-b reporter, GFP fluorescence, 18 h; cells stimulated by added recombinant TGF-beta; Potency, µM (series often up to 46.1 µM), without a hit: top-dose activity, negative = inhibition, most hits filed as inhibitors; actives 3% (n = 1,600); AID 720537; also: nearly all actives have a fitted effect of over 70% in size
Numbers without * were called inactive; i = inactive; ? = inconclusive; · = no result given; [ ] = dose if it differs, or a comment. Calls follow the shape of the dose curve; as a rule, active = well fitted curve in the direction sought with a large enough effect; inconclusive = small, poorly fitted or top-dose-only effect, or another doubt; inactive = no such curve, though single readings can be large; an effect the other way counts as inactive or inconclusive. Potency is read from the fitted curve at half-maximal effect.

SMILES	Apoferritin bind	ATXN2 expr inh	HepG2 tox-1	TGFb inhibitor	S2 tox	TGFb confirm	HepG2 tox-2	CCL64 TGFb inh	COP TGFb inh
COC(=O)c1sc(NC(=O)c2ccc([N+](=O)[O-])o2)c(C#N)c1C	-8%	·	-54%	4.5µM*	?	7.3µM*	10µM*	15µM*	41%
CCc1ccc(NC(=O)CC2C(=O)N(c3ccccc3)C(=O)N2C(C)C)cc1 (stereo not given)	-8%	·	-11%	-10%	·	·	·	·	·
C[C@H](CO)N1C[C@H](C)[C@H](CN(C)C)Oc2ccc(NS(=O)(=O)c3ccc(F)cc3)cc2CC1=O	·	2%	0%	1%	i	·	·	·	·
COc1cc(=O)n2c(c1C(=O)N(C)Cc1nonc1C)CCN(Cc1c(F)cccc1F)CC2	·	·	·	·	i	·	·	·	·
COc1ccc(/C=C/C(=O)c2ccccc2)cc1Cn1nnc2ccccc21	-8%	?	-17%	8.9µM*	·	6.5µM*	23µM*	23µM*	0%
CC(=O)OCC1OC(C#CCC2CCCCC2)C=CC1OC(C)=O (stereo not given)	-2%[15.3 µM]	·	·	·	·	·	·	·	·
CCSc1ccccc1C(=O)n1nnc2ccccc21	?	-7%	-30%	11µM*	i	5.8µM*	?	?	2%
CC1(C)Cc2c(c(N3CCOCC3)nc3snc(Br)c23)CO1	-21%	-3%	-8%	-4%	i	·	·	·	·
CC(=O)N/N=C/c1c(C)[nH]n(-c2ccccc2)c1=O	-2%	-28%	1%	-3%	i	·	·	·	·
Cc1ccc(-c2ccc3c(c2)O[C@H](CN(C)C(=O)Nc2ccc(C(F)(F)F)cc2)[C@H](C)CN([C@H](C)CO)S3(=O)=O)cc1	·	0%	-14%	22µM*	?	18µM*	?	?	47%
C[C@H](NC(=O)c1nc[nH]c1C(=O)NCCCCCNC(=O)OC(C)(C)C)C(=O)OC(C)(C)C	?	-27%	-31%	?	?	-11%	-3%	?	-1%
CSc1nnc(CNC(=O)c2c(-c3ccccc3)noc2C)n1-c1ccc(F)cc1	·	·	·	·	i	·	·	·	·
COc1ccccc1NC(=O)c1c(NC(=O)c2cccs2)sc2c1CCC(C(C)(C)C)C2 (stereo not given)	3%	-3%	-12%	-12%	i	·	·	·	·
CC(NC(=O)CC(c1ccccc1)c1cc(Cl)ccc1O)c1ccccc1 (stereo not given)	-21%	-1%	-1%	16µM*	?	?	23µM*	18µM*	57%
COc1cc(-c2noc(C)c2/C=C/c2cccc([N+](=O)[O-])c2)cc(OC)c1OC	-11%	?	-19%	13µM*	?	?	-27%	?	-11%
CC(C)C[C@H](NC(=O)c1nc[nH]c1C(=O)N[C@@H](CCCCNC(=O)OC(C)(C)C)C(=O)OC(C)(C)C)C(=O)OC(C)(C)C	-10%	-27%	-11%	18µM*	?	8.2µM*	-20%	21µM*	12%
COc1ccc(C2c3ccc4ccccc4c3Oc3ncn(CCO)c(=N)c32)cc1OC (stereo not given)	-16%	·	0%	-4%	?	·	·	·	·
O=C(c1ccco1)N1CCN(C(=O)C2CCCc3c2[nH]c2ccc(Cl)cc32)CC1 (stereo not given)	-3%	27%	-34%	1µM*	i	?	?	?	10%
COCc1c(C(=O)N2CCN(c3ccccc3)CC2)cnn1-c1nccc(-c2ccco2)n1	·	·	·	·	i	·	·	·	·
CC(C)(C)OC(=O)N1CCC(NC(=O)c2[nH]cnc2C(=O)Nc2ccccc2)CC1	·	?	6%	13µM*	?	?	?	?	22%
Oc1cccc(NC(=S)N=Nc2c(O)[nH]c3ccccc23)c1	?	2%	-7%	?	i	·	·	·	·
O=C(Nc1ccc(N2CCCCC2)c(S(=O)(=O)Nc2ccccc2Cl)c1)c1cccnc1	·	0%	-8%	13µM*	i	?	?	?	62%
COc1cccc(-c2cnc3c(NC=O)cc(-c4ccccc4Oc4ccccc4)cn23)c1	·	-23%	-17%	10µM*	i	12µM*	-20%	?	28%
CN1CCC[C@@H]1c1cccnc1	2%	2%	·	·	i	·	·	·	·
COc1ccc(/C=C/C(=O)c2cc(F)ccc2OC(=O)c2ccccc2)cc1OC	·	-8%	-56%	8.9µM*	?	?	-2%	?	0%
SMILES	Apoferritin bind	ATXN2 expr inh	HepG2 tox-1	TGFb inhibitor	S2 tox	TGFb confirm	HepG2 tox-2	CCL64 TGFb inh	COP TGFb inh
O=S(Cc1ccc(Br)cc1)Cc1nnc(SCc2c(F)cccc2Cl)n1-c1ccccc1 (stereo not given)	-11%	-9%	-13%	?	i	12µM*	?	15µM*	40%
O=C(NNC(=O)c1ccccc1-c1ccccc1C(=O)O)c1ccccc1	-1%	8%	0%	19%	i	·	·	·	·
COc1cc(O)c(C(C)=O)c2c1C=CC(C)(C)O2	·	5%	5%	1%	i	·	·	·	·
CN1CCN(c2ccc(Cl)cc2NC(=O)c2cc(=O)[nH]c3ccccc23)CC1	·	-36%	-34%	6%	i	·	·	·	·
COC(=O)C1=C(C)N(Cc2ccccc2)C(=NCC2CC2)N[C@H]1c1ccc(Br)cc1	-17%	·	·	·	·	·	·	·	·
CN[C@@H]1[C@H](O[C@@H]2O[C@H](C)[C@@](O)(CO)[C@H]2O[C@H]2[C@H](O)[C@H](O)[C@H](N=C(N)N)[C@@H](O)[C@@H]2N=C(N)N)O[C@@H](CO)[C@H](O)[C@H]1O	4%	·	·	·	·	·	·	·	·
Cc1ccc(C)c(N2N=C(C(=O)Nc3ccccc3N3CCCC3)CCC2=O)c1	?	-14%	-22%	22µM*	i	12µM*	-14%	?	2%
CC[C@@]1(c2cccc(C)c2)C(=O)N(C(=O)OC)N1C(=O)OC	-9%	2%	-5%	-24%	i	·	·	·	·
